Consider eight compounds from PubChem BioAssay (NCI).

The panel holds about 83,000 compounds, 20% with a hit somewhere; the sample as a whole holds those more often.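 Values shown are percent growth following 48 h exposure of cells in 96-well plates to a single concentration of compound; below 10 was considered active.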 Unmarked numbers belong to inactive results. Active and inactive are the calls of the source.

Some test systems named below: SK-MEL-2 melanoma; EKVX NSCLC; SN12C renal; UO-31 renal; TK-10 renal; ACHN renal; CAKI-1 renal; CCRF-CEM leukemia; MOLT-4 leukemia; SR leukemia; OVCAR-8 ovarian; OVCAR-5 ovarian; OVCAR-4 ovarian; SK-OV-3 ovarian; OVCAR-3 ovarian; HS 578T breast; NCI/ADR-RES ovarian; IGROV1 ovarian; RPMI-8226 leukemia; A498 renal.
What all share (experiment): NCI-60 one-dose screen, 48 h (100 = growth as untreated, 0 = no growth, -100 = all killed)
Holding throughout (settings): 10 µM unless noted

With `O=C(Nc1ccc(-c2nc(-c3cccc(OCCN4CCOCC4)c3)c(-c3ccnc(Br)c3)[nH]2)cc1)c1ccccc1`, the growth was 25.3% in the test on SK-MEL-2 melanoma; 32.3% with EKVX NSCLC; 45.9% in the test on SN12C renal; -51.9% (active) in the test on UO-31 renal; 48.6% with TK-10 renal; 28.3% in the test on ACHN renal. In addition, the growth in the test on CAKI-1 renal is -6.68% (active); in the test on CCRF-CEM leukemia it was 15.1%; in the test on MOLT-4 leukemia it was 1.62% (active); in the test on SR leukemia, -11.6% (active); with OVCAR-8 ovarian, 41.5%; in the test with OVCAR-5 ovarian it was 35.4%. Also, the growth was 55.2% in the test on OVCAR-4 ovarian; -25.6% (active) with SK-OV-3 ovarian; 44.2% in the test with OVCAR-3 ovarian; -41% (active) in the test with HS 578T breast; 53.4% in the test on NCI/ADR-RES ovarian.

`O=[N+]([O-])c1ccccc1NCSc1ccc(Cl)cc1`: the growth in the test with SK-MEL-2 melanoma is 114%; in the test with EKVX NSCLC, 104%; in the test on SN12C renal, 72%; in the test with UO-31 renal it was 68.3%; with TK-10 renal it was 101%; in the test on ACHN renal, 104%. Further, the growth in the test with CAKI-1 renal is 95.3%; in the test on CCRF-CEM leukemia, 25%; in the test on MOLT-4 leukemia it was 49.7%; in the test with SR leukemia, 65%; with OVCAR-8 ovarian, 95.5%; in the test on OVCAR-5 ovarian it was 114%. Moreover, the growth is 108% in the test on OVCAR-4 ovarian; 109% in the test on SK-OV-3 ovarian; 123% in the test with IGROV1 ovarian; 109% in the test on OVCAR-3 ovarian; 99.7% in the test on HS 578T breast.

For the compound `Cn1cc(-c2ccc3cc(-c4ccc(CC(=O)Nc5cc(C(C)(C)C)nn5C)cc4)cnc3c2)cn1`, the growth with SK-MEL-2 melanoma is -38.4% (active); in the test with EKVX NSCLC, 23.5%; with SN12C renal, 5.18% (active); with UO-31 renal, 1.27% (active); with TK-10 renal it was 15.8%; with ACHN renal, 3.05% (active). The growth in the test with CAKI-1 renal is 0.564% (active); in the test with CCRF-CEM leukemia it was 23%; in the test on MOLT-4 leukemia it was 13.2%; with RPMI-8226 leukemia it was 3.3% (active); with OVCAR-8 ovarian, 3.03% (active); in the test with OVCAR-5 ovarian it was 43.8%. The growth in the test with OVCAR-4 ovarian is 3.73% (active); in the test on SK-OV-3 ovarian, -5.28% (active); in the test on IGROV1 ovarian, -1.22% (active); with OVCAR-3 ovarian it was 14.2%; with HS 578T breast it was -1.77% (active); with NCI/ADR-RES ovarian it was -2.56% (active).

`Cc1c(C(=O)NCCCc2ccccc2)sc2ncc(-c3ccc(Br)cc3)n12`: the growth in the test on SK-MEL-2 melanoma was 115%; in the test on EKVX NSCLC, 106%; in the test on SN12C renal, 98.7%; in the test on UO-31 renal, 92%; in the test with TK-10 renal, 135%; in the test on ACHN renal it was 103%. For the same compound, the growth in the test on CAKI-1 renal is 101%; with CCRF-CEM leukemia it was 96.8%; in the test on MOLT-4 leukemia, 99.8%; with SR leukemia, 106%; in the test on OVCAR-8 ovarian it was 105%; in the test with OVCAR-5 ovarian it was 107%. For the same compound, the growth in the test on OVCAR-4 ovarian was 111%; with SK-OV-3 ovarian, 99.5%; in the test with IGROV1 ovarian it was 100%; with OVCAR-3 ovarian it was 112%; with HS 578T breast, 104%; with NCI/ADR-RES ovarian, 107%.

`O=C1NC(=O)C(Cn2cnc3ccccc32)N1` (configuration not stated): the growth in the test with SK-MEL-2 melanoma is 107%; in the test with EKVX NSCLC it was 100%; in the test on SN12C renal it was 98.6%; in the test on UO-31 renal it was 92.6%; in the test with TK-10 renal, 99.6%; in the test on ACHN renal it was 99.8%. The growth with CAKI-1 renal is 101%; with CCRF-CEM leukemia, 102%; in the test with MOLT-4 leukemia, 99.6%; with RPMI-8226 leukemia, 99.5%; in the test on OVCAR-8 ovarian, 106%; in the test on OVCAR-5 ovarian it was 110%. Also, the growth in the test on OVCAR-4 ovarian is 105%; in the test on SK-OV-3 ovarian it was 101%; in the test with IGROV1 ovarian it was 105%; in the test with OVCAR-3 ovarian it was 103%; in the test with HS 578T breast, 107%; in the test on NCI/ADR-RES ovarian, 101%.

Consider `COc1ccc(-c2nc3sc(-c4ccccc4)cn3n2)cc1`, for which the growth with SK-MEL-2 melanoma was 59.1%; with EKVX NSCLC, 62.7%; in the test on SN12C renal, 62.6%; in the test on UO-31 renal, 61.7%; in the test on TK-10 renal, 106%; in the test with ACHN renal, 67.5%. Also, the growth is 60% in the test on CAKI-1 renal; 64.2% in the test with CCRF-CEM leukemia; 50.7% in the test on MOLT-4 leukemia; 41.2% in the test with SR leukemia; 78.6% in the test with RPMI-8226 leukemia; 108% in the test with OVCAR-5 ovarian. Also, the growth with OVCAR-4 ovarian is 62.2%; with SK-OV-3 ovarian, 67.8%; in the test with IGROV1 ovarian it was 47.8%; in the test with OVCAR-3 ovarian, 58.2%; in the test on HS 578T breast, 59.9%; in the test with NCI/ADR-RES ovarian, 34%.

Take `COc1cc(/C=C/C(=O)/C=C/c2cc(OC)c3c(c2OC)OCO3)c(OC)c2c1OCO2`: the growth is 28.1% in the test with SK-MEL-2 melanoma; 87.7% with EKVX NSCLC; 30.4% with SN12C renal; 57.3% with UO-31 renal; 12.9% with TK-10 renal; 25.5% in the test with ACHN renal. Further, the growth is 29.7% in the test on CAKI-1 renal; 26.5% in the test on CCRF-CEM leukemia; 18.7% in the test on MOLT-4 leukemia; 15.7% with RPMI-8226 leukemia; 2.45% (active) in the test on OVCAR-8 ovarian; 81.8% in the test on OVCAR-5 ovarian. The growth with OVCAR-4 ovarian is 32%; with SK-OV-3 ovarian it was 78.2%; in the test with IGROV1 ovarian it was 29.8%; in the test with OVCAR-3 ovarian, 0.304% (active); with HS 578T breast it was 63.8%; in the test with NCI/ADR-RES ovarian, 28.3%.

Take `Cc1ccc(C(CC(=O)O)c2c(C)[nH][nH]c2=O)cc1` (configuration not stated): the growth is 113% in the test with SK-MEL-2 melanoma; 105% with EKVX NSCLC; 98.2% with SN12C renal; 93% with UO-31 renal; 98.6% in the test with TK-10 renal; 104% in the test with ACHN renal. Moreover, the growth with CAKI-1 renal was 101%; in the test on A498 renal it was 112%; in the test on CCRF-CEM leukemia, 97.1%; in the test on MOLT-4 leukemia it was 98.8%; with OVCAR-8 ovarian, 101%; in the test with OVCAR-5 ovarian it was 106%. Further, the growth in the test with OVCAR-4 ovarian was 111%; in the test on SK-OV-3 ovarian, 97.7%; in the test with IGROV1 ovarian it was 105%; with OVCAR-3 ovarian, 109%; in the test with HS 578T breast it was 109%; in the test with NCI/ADR-RES ovarian, 102%.
